{"source": "paper PMC4336329", "about": "(PLoS ONE, 2015)", "note": "Hit rate of the full screen: of about 310,000 compounds, about 14,000 (4.5%) showed an effect of 50% or more. Effects have a minus sign here. Shown is part of a subset that was picked to be rich in strong results.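 Further: peak tail current of the secondary pulse compared with the same well before compound.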", "data": [{"target": "human ether-à-go-go-related gene (hERG) potassium channel (human, UniProt Q12809)", "sequence (Q12809 whole entry, looked up)": "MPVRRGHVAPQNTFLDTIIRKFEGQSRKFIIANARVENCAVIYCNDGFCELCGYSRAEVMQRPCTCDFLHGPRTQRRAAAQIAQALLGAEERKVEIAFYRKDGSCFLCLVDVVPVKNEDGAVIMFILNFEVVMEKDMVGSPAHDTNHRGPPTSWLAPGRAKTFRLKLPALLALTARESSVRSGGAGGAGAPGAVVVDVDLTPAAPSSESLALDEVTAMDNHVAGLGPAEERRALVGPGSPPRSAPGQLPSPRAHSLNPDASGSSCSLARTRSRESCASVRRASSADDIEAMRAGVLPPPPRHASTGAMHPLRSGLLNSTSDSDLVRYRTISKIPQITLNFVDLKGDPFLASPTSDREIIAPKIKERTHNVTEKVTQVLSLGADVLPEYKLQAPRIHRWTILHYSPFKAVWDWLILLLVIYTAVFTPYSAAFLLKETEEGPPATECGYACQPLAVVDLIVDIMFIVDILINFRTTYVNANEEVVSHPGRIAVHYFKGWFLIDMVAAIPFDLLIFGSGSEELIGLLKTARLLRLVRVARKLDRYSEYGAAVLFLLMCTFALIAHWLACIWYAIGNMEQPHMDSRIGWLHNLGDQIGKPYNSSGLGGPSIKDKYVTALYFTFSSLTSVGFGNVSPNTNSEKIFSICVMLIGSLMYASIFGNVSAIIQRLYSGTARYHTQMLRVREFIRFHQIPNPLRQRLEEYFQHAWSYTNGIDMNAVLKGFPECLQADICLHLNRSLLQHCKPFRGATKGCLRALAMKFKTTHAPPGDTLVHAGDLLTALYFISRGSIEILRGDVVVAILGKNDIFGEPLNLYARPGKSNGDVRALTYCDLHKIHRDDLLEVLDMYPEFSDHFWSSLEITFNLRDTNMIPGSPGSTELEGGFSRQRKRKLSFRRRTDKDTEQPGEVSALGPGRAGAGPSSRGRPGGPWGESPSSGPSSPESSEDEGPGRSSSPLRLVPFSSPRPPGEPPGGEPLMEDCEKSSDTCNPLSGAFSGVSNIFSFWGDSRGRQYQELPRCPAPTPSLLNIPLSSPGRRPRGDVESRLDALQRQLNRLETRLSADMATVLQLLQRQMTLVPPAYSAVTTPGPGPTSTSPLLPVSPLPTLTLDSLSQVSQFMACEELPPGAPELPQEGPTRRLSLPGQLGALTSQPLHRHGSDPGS", "test": "primary screen, population patch clamp on CHO cells stably expressing hERG; higher = less effect of the substance", "units": {"hERG current change (%, negative = inhibition) at 10uM": "%"}, "values": [{"smiles": "CC(C)(C)NC(=O)COc1coc(CN2CCN(Cc3ccccc3)CC2)cc1=O", "hERG current change (%, negative = inhibition) at 10uM": -1.29}, {"smiles": "C/C(=N/NC(=O)c1cc(-c2ccccc2)nc2c(Cl)cccc12)c1cccnc1", "hERG current change (%, negative = inhibition) at 10uM": 26.1}, {"smiles": "Cc1ccc(C)c(C(=O)COC(=O)Cn2[nH]c(=O)c3ccccc3c2=O)c1", "hERG current change (%, negative = inhibition) at 10uM": 5.51}, {"smiles": "O=c1cc(CN2CCOCC2)c2cc(Cl)ccc2o1", "hERG current change (%, negative = inhibition) at 10uM": -0.546}, {"smiles": "CCOc1cccc(OCCOCCN(C)Cc2ccccc2)c1", "hERG current change (%, negative = inhibition) at 10uM": -49.3}, {"smiles": "Cc1onc(-c2ccccc2Cl)c1C(=O)N1CCOC12CCCCC2", "hERG current change (%, negative = inhibition) at 10uM": 1.15}, {"smiles": "CCN1CCn2c3c(c4cc(Cl)ccc42)CCCC31.Cl", "note": "(centres unmarked)", "hERG current change (%, negative = inhibition) at 10uM": -39.1}, {"smiles": "O=C(CNC(=O)c1ccccc1)OCc1cc(=O)n2cc(Br)ccc2n1", "hERG current change (%, negative = inhibition) at 10uM": -31.6}, {"smiles": "O=C(C1CCC(=O)N(C2CC2)C1)N1CCN(c2ccc(Cl)cc2)CC1", "note": "(centres unmarked)", "hERG current change (%, negative = inhibition) at 10uM": -38.1}, {"smiles": "Cc1ccc(-n2c(=O)[nH]c3c(C(N)=O)nc(CC(C)C)nc32)cc1", "hERG current change (%, negative = inhibition) at 10uM": 4.8}, {"smiles": "Cn1c(SCC(=O)NCCc2ccccc2)nnc1-c1ccco1", "hERG current change (%, negative = inhibition) at 10uM": -4.63}, {"smiles": "COc1ccc(S(=O)(=O)c2cnc3ccc(OC)cc3c2N2CCC3(CC2)OCCO3)cc1", "hERG current change (%, negative = inhibition) at 10uM": -28.5}, {"smiles": "CCOC(=O)c1sc(=S)n(-c2ccccc2Cl)c1C", "hERG current change (%, negative = inhibition) at 10uM": -13.8}, {"smiles": "Cn1c(=Nc2ccc(N3CCOCC3)cc2)ccc2ccccc21", "hERG current change (%, negative = inhibition) at 10uM": -47.5}, {"smiles": "CN(C)CCOc1ccc2c(c1)Sc1ccccc1CC2=O.Cl", "hERG current change (%, negative = inhibition) at 10uM": -64.8}, {"smiles": "Cc1ccc2[nH]c3c(N4CCN(Cc5ccccc5)CC4)ncnc3c2c1", "hERG current change (%, negative = inhibition) at 10uM": -72.3}, {"smiles": "Cc1ccc(-c2nc(C#N)c(N3CCC(C(N)=O)CC3)o2)cc1", "hERG current change (%, negative = inhibition) at 10uM": -23.7}, {"smiles": "Cc1ccc(-c2cn(CCN)c(-c3ccc(Cl)nc3)n2)cc1", "hERG current change (%, negative = inhibition) at 10uM": -21.7}, {"smiles": "COc1ccc(C(C)NCCC(c2ccc(OC(C)C)cc2)c2ccccc2OC)cc1", "note": "(centres unmarked)", "hERG current change (%, negative = inhibition) at 10uM": -64.2}, {"smiles": "COc1ccc(CCNC(=O)c2cc3c(=O)n4ccccc4nc3n(CCCN3CCOCC3)c2=N)cc1OC", "hERG current change (%, negative = inhibition) at 10uM": -75.1}, {"smiles": "Br.CCCCCN1C2=NCCN2c2ccccc21", "hERG current change (%, negative = inhibition) at 10uM": -71.4}, {"smiles": "CC(C)(C)c1cc[n+](C2=C([O-])c3ccccc3C(=O)/C2=N\\S(=O)(=O)c2cccs2)cc1", "hERG current change (%, negative = inhibition) at 10uM": -44}, {"smiles": "Cl.O=C(NCCN1CCCC1)c1ccc(Br)cc1", "hERG current change (%, negative = inhibition) at 10uM": -11.9}, {"smiles": "Cc1c(C(=O)O)sc2c1c(=O)n(Cc1ccccc1)c(=O)n2C", "hERG current change (%, negative = inhibition) at 10uM": 23.2}, {"smiles": "CCN(CC(=O)NCc1cccs1)S(=O)(=O)c1ccccc1Cl", "hERG current change (%, negative = inhibition) at 10uM": -11.3}, {"smiles": "CC(C)Cn1c(N)c(C(=O)COC(=O)c2c(F)cccc2F)c(=O)n(C)c1=O", "hERG current change (%, negative = inhibition) at 10uM": -16.7}, {"smiles": "COc1cccc(C(O)c2nc3ccccc3n2C)c1", "note": "(centres unmarked)", "hERG current change (%, negative = inhibition) at 10uM": 3.27}, {"smiles": "Cn1c(N/N=C/c2c[nH]c3ccccc23)nc2ccccc21", "hERG current change (%, negative = inhibition) at 10uM": -46.7}, {"smiles": "O=C(COc1ccc(-c2ccccc2)cc1)NNC(=O)Nc1ccccc1", "hERG current change (%, negative = inhibition) at 10uM": -2.73}, {"smiles": "C=CCn1c(SCC(=O)N2CCOCC2)nc2c([nH]c3ccccc32)c1=O", "hERG current change (%, negative = inhibition) at 10uM": -52.9}, {"smiles": "COc1cccc(C(=O)NCCCNC(=O)c2cccc(OC)c2)c1", "hERG current change (%, negative = inhibition) at 10uM": 1.43}, {"smiles": "CCSc1nnc(-c2cccc(S(=O)(=O)N(CC)CC)c2)n1Cc1ccccc1", "hERG current change (%, negative = inhibition) at 10uM": -62.6}, {"smiles": "O=C(CN1CCC(NC(=O)Nc2ccccc2)CC1)Nc1ccccc1F", "hERG current change (%, negative = inhibition) at 10uM": -18.3}, {"smiles": "COc1ccc(CCC(C)Nc2cccc(C)c2)cc1", "note": "(centres unmarked)", "hERG current change (%, negative = inhibition) at 10uM": 4.48}, {"smiles": "Nc1cc(N)nc(SCC(=O)Nc2ccc3c(c2)OCCCO3)n1", "hERG current change (%, negative = inhibition) at 10uM": 8.03}, {"smiles": "Cc1ccc(N2CCN(S(=O)(=O)c3nnc(NC(=O)c4ccco4)s3)CC2)cc1", "hERG current change (%, negative = inhibition) at 10uM": 15.6}, {"smiles": "Cc1ccc(OCC(O)CN2CCOCC2)c(C)c1.Cl", "note": "(centres unmarked)", "hERG current change (%, negative = inhibition) at 10uM": 20.2}, {"smiles": "Cc1cc(C(=O)NCc2ccc3c(c2)OCO3)n(-c2ccccc2)n1", "hERG current change (%, negative = inhibition) at 10uM": -14.8}, {"smiles": "CCOC(=O)C1(CCCc2ccccc2)CCN(C(=O)CCn2cncn2)CC1", "hERG current change (%, negative = inhibition) at 10uM": -56.4}, {"smiles": "CN(C)S(=O)(=O)c1ccc(NC(=O)CN2C(=O)NC(Cc3ccccc3)C2=O)cc1", "note": "(centres unmarked)", "hERG current change (%, negative = inhibition) at 10uM": 10.2}, {"smiles": "CN(C)CCCN1C(=O)CSC1c1ccc([N+](=O)[O-])cc1.Cl", "note": "(centres unmarked)", "hERG current change (%, negative = inhibition) at 10uM": -46}, {"smiles": "CCc1ccc(-c2cc(C(=O)N/N=C/c3ccccn3)[nH]n2)cc1", "hERG current change (%, negative = inhibition) at 10uM": -41.7}, {"smiles": "Cc1ccc(OC(=O)CCS(=O)(=O)c2ccc(C)cc2)cc1", "hERG current change (%, negative = inhibition) at 10uM": -24.4}, {"smiles": "COc1cccc(CC2(CO)CCCN(CC3=Cc4cc(OC)ccc4OC3)C2)c1", "note": "(centres unmarked)", "hERG current change (%, negative = inhibition) at 10uM": -21.5}, {"smiles": "CC(=O)N(CC1CCCO1)c1nnc(-c2cnccn2)s1", "note": "(centres unmarked)", "hERG current change (%, negative = inhibition) at 10uM": 12.8}, {"smiles": "Cc1noc(C)c1COc1ccc(C(=O)Nc2ncccc2O)cc1", "hERG current change (%, negative = inhibition) at 10uM": 11.5}, {"smiles": "CCOC(=O)/C(C#N)=C/c1cccc([N+](=O)[O-])c1", "hERG current change (%, negative = inhibition) at 10uM": 25}, {"smiles": "O=C(NCCCN1CCOCC1)c1ccc(Br)cc1", "hERG current change (%, negative = inhibition) at 10uM": -13.7}, {"smiles": "OC(COCC(F)(F)C(F)(F)C(F)(F)C(F)F)Cn1c2ccc(Cl)cc2c2cc(Cl)ccc21", "note": "(centres unmarked)", "hERG current change (%, negative = inhibition) at 10uM": -9.49}, {"smiles": "CCN(CC(=O)Nc1ccc2c(c1)OCCO2)Cc1nc2cc(Cl)ccc2c(=O)[nH]1", "hERG current change (%, negative = inhibition) at 10uM": -29}, {"smiles": "O=C(NCc1ccncc1)c1cn(-c2ccccc2)nc1-c1cccnc1", "hERG current change (%, negative = inhibition) at 10uM": -62}, {"smiles": "CCOC(=O)C1(CCc2ccccc2)CCN(C(=O)C(C)n2cncn2)CC1", "note": "(centres unmarked)", "hERG current change (%, negative = inhibition) at 10uM": -14.3}, {"smiles": "Cc1nc(C(=O)Nc2ccc(Cl)cc2)nn1-c1ccc([N+](=O)[O-])cc1", "hERG current change (%, negative = inhibition) at 10uM": -58.6}]}]}
